Sampled rows, rich in hits. Any-hit rate of the full collection: about 3.1%.
EPAC1 ag val: human EPAC1 agonism, validation | O95398 | EPAC1 Rap1b BODIPY-GDP exchange, fluorescence | Potency, µM, usual class: activators | actives 1% (n = 16,000); further: nearly all actives have a fitted effect of over 70% in size
EPAC2 ant val: validation of human EPAC2 antagonists. Q8WZA2. EPAC2 Rap1B BODIPY-GDP exchange, fluorescence. Potency, µM (highest dose often 112 µM), most hits filed as inhibitors. actives 1.7% (n = 16,000); further: nearly all actives have a fitted effect of over 40% in size
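Fluorescent exchange read-out: 100 nM EPAC2 with 250 nM RAP1B–BODIPY-GDP and 50 uM GDP; BODIPY-GDP release lowers fluorescence. Read at 480/540 nm every 5 min for 30 min at room temperature; normalized to 6.5 mM cAMP.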
Numbers stand for hits; . = inactive; ? = inconclusive; ! = not active in a repeat. The call rests on the fitted dose curve; in most records, active means well fitted curve in the direction sought with a large enough effect; inconclusive means small, poorly fitted or top-dose-only effect, or another doubt; inactive means no such curve, though single readings can be large; an effect the other way counts as inactive or inconclusive.

SMILES	EPAC1 ag val	EPAC2 ant val
O=c1c(-c2cc(F)cc(F)c2)nc2cnc(N3CCOCC3)nc2n1-c1ccccc1	112µM	.
COc1ccccc1N1CCN(c2nc(CNC(=O)C3CC34CCCC4)nc3ccccc23)CC1 (centres undefined)	.	?
CCCCCCCCCCCCCCCC(=O)O[C@@H]1CC(C)=C(/C=C/C(C)=C/C=C/C(C)=C/C=C/C=C(C)/C=C/C=C(C)/C=C/C2=C(C)C[C@@H](OC(=O)CCCCCCCCCCCCCCC)CC2(C)C)C(C)(C)C1	.	.
CC(C)[C@@H](C)/C=C/[C@@H](C)[C@H]1CC[C@H]2/C(=C/C=C3\C[C@@H](O)CC[C@@H]3C)CCC[C@]12C	.	.
COCCn1c(=O)c(-c2ccc(OC)cc2)nc2cnc(Nc3ccccc3)nc21	.	.
CC[C@@]1(O)C[C@H](O[C@H]2C[C@H](N(C)C)[C@H](O[C@H]3C[C@H](O)[C@H](O[C@H]4CCC(=O)[C@H](C)O4)[C@H](C)O3)[C@H](C)O2)c2c(cc3c(c2O)C(=O)c2c(O)cccc2C3=O)[C@H]1C(=O)OC	.	.
N#CCCn1c(=O)c(-c2ccc(Cl)cc2)nc2cnc(Nc3ccccc3)nc21	112µM	.
Cc1ccc2[nH]nc(C(=O)N3CCOc4ccc(CN5CCc6sccc6C5)cc4C3)c2c1	.	.
CN1CCN(c2ncc3nc(-c4cccs4)c(=O)n(Cc4cccs4)c3n2)CC1	.	.
CCC(=O)O[C@@H]1CC(=O)O[C@H](C)C/C=C/C=C/[C@@H](O)[C@H](C)C[C@H](CC=O)[C@H](OC2O[C@H](C)[C@@H](O[C@H]3C[C@@](C)(O)[C@@H](OC(=O)CC)[C@H](C)O3)[C@H](N(C)C)[C@H]2O)[C@H]1OC (some centres undefined)	.	.
COc1cc([C@@H]2c3cc4c(cc3[C@@H](O[C@@H]3O[C@@H]5CO[C@@H](C)O[C@@H]5[C@H](O)[C@@H]3O)[C@H]3COC(=O)[C@H]23)OCO4)cc(OC)c1O	.	.
O=c1c(-c2cc(F)cc(F)c2)nc2cnc(N3CCNCC3)nc2n1Cc1cccs1	?	45µM
Cc1cc(C(=O)NCC2CCC3(CCN(Cc4ccc(-c5ccccc5)cc4)CC3)O2)n(C)n1 (centres undefined)	.	?
CC(C)N=C(N)/N=C(\N)Nc1ccc(Cl)cc1	.	.
COc1ccc(-n2c(=O)c(-c3cccs3)nc3cnc(Nc4cccc(OC)c4)nc32)cc1	100µM	.
CC(C)=CCC/C(C)=C/CC/C(C)=C/CC/C(C)=C/CC/C(C)=C/CC/C(C)=C/CC/C(C)=C/CC/C(C)=C/CC/C(C)=C/CO	.	.
COc1cccc2c1C(=O)c1c(O)c3c(c(O)c1C2=O)C[C@@](O)(C(=O)CO)C[C@@H]3O[C@H]1C[C@H](N)[C@H](O[C@@H]2CCCCO2)[C@H](C)O1	.	.
CCCCCCC[n+]1ccc(/C=C/c2c[nH]c3ccccc23)cc1	100µM	.
Cc1onc(-c2c(F)cccc2Cl)c1C(=O)N[C@@H]1C(=O)N2[C@@H]1SC(C)(C)[C@@H]2C(=O)O	.	.
CC(=O)OC1CC[C@]2(C)C(CC[C@@]3(C)C2C(=O)C=C2C4C(C)C(C)CC[C@@]4(C(=O)O)CCC23C)C1(C)C (some centres undefined)	.	.
CCCOC(=O)c1cc(O)c(O)c(O)c1	.	.
COC(=O)c1ccc(CN2CCOc3ccc(CN4CCC(O)(c5cccnc5)CC4)cc3C2)cc1	.	.
CS(=O)(=O)c1ccc(-c2cc(Br)sc2-c2ccc(F)cc2)cc1	.	39.8µM
CCCN1CCC(=O)N([C@H](COc2ccccc2)CC(C)C)CC1	.	.
OCCO[C@@H]1[C@@H](O)[C@H](O)[C@@H](CO)O[C@@H]1O	.	.
SMILES	EPAC1 ag val	EPAC2 ant val
COc1ccc(/C=C/C(=O)c2ccc(OC)cc2OC)cc1	.	15.8µM
CC(=O)[C@]1(O)Cc2c(O)c3c(c(O)c2[C@@H](O[C@H]2C[C@H](N)[C@H](O)[C@H](C)O2)C1)C(=O)c1c(O)cccc1C3=O	112µM	.
CO[C@H]1[C@H](NC(=O)c2ccco2)c2ccccc2C12CCN(Cc1cc(Cl)ccc1O)CC2	.	.
CC(C)=CCC/C(C)=C/CC/C(C)=C/CO	.	45µM!
C=C1CC[C@H](O)C/C1=C\C=C1/CCC[C@]2(C)[C@@H]([C@H](C)CCCC(C)C)CC[C@@H]12	.	?
COc1ccc(-n2c(=O)c(-c3cccs3)nc3cnc(N4CCOCC4)nc32)cc1	?	.
Cc1cc(OCCOCC[N+](C)(C)Cc2ccccc2)ccc1C(C)(C)CC(C)(C)C	.	?
CC1(COc2ccc(CC3SC(=O)NC3=O)cc2)CCCCC1 (centres undefined)	.	50.1µM!
Cc1[nH]c2ccccc2c1/C=C/c1nccc2ccccc12	.	?
Nc1ncnc2c1ncn2[C@@H]1O[C@H](COP(=O)(O)OP(=O)(O)OP(=O)(O)OP(=O)(O)OC[C@@H]2O[C@H](n3cnc4c(N)ncnc43)[C@@H](O)[C@H]2O)[C@@H](O)[C@H]1O	.	.
CCC(=O)OCC(=O)[C@@]1(OC(=O)CC)[C@H](C)C[C@H]2[C@@H]3CCC4=CC(=O)C=C[C@]4(C)[C@@]3(F)[C@@H](O)C[C@@]21C	.	?
c1ccc2c(N3CCCCCC3)nc(CN3CCCCC3c3nccs3)nc2c1 (centres undefined)	.	20µM
COc1ccc(/C=C/C(=O)c2cccs2)c(OC)c1	?	.
C[C@@H]1CN(Cc2ccc3c(c2)CN(Cc2coc4ccccc4c2=O)CCO3)C[C@H](C)O1	.	.
COCCn1c(=O)c(-c2cccs2)nc2cnc(Nc3ccccc3)nc21	100µM	.
COC(=O)c1cc(CNC(=O)c2ccccc2OC)cc(NC(=O)c2ccccc2F)c1	.	.
O=C(OC[C@H]1O[C@@H](OC(=O)c2cc(O)c(O)c(OC(=O)c3cc(O)c(O)c(O)c3)c2)[C@H](OC(=O)c2cc(O)c(O)c(OC(=O)c3cc(O)c(O)c(O)c3)c2)[C@@H](OC(=O)c2cc(O)c(O)c(OC(=O)c3cc(O)c(O)c(O)c3)c2)[C@@H]1OC(=O)c1cc(O)c(O)c(OC(=O)c2cc(O)c(O)c(O)c2)c1)c1cc(O)c(O)c(OC(=O)c2cc(O)c(O)c(O)c2)c1	.	22.4µM
O=C(c1cccc(N2CCCC2=O)c1)N1CCC(Oc2cccc(CN3CCN(c4ccccn4)CC3)c2)CC1	.	.
COc1cccc(Nc2ncc3nc(-c4cccs4)c(=O)n(CCC#N)c3n2)c1	?	.
COc1cccc2c1C(=O)c1c(O)c3c(c(O)c1C2=O)C[C@@](O)(C(C)=O)C[C@@H]3O[C@H]1C[C@H](N)[C@H](O)[C@H](C)O1	112µM!	.
O=c1c(-c2cccs2)nc2cnc(N3CCNCC3)nc2n1Cc1cccs1	?	56µM
CC1(COc2ccc(C[C@H]3SC(=O)NC3=O)cc2)CCCCC1	.	?
Cc1oc(-c2ccccc2NC(=O)c2cccnc2)nc1CNC(=O)c1ccc(N(C)C)cc1	.	.
O=C1C2CC3CC1CC(O)(C3)C2	.	.
COc1ccccc1C(=O)N(Cc1cc2cc3c(cc2nc1N(C)C)OCO3)CC1CCCO1 (centres undefined)	.	?
CCCCCCCCCC[n+]1ccc(/C=C/c2c(C)[nH]c3ccccc23)cc1	25.1µM	.
Cc1[nH]c2ccccc2c1/C=C/c1ccc2ccccc2n1	100µM	.
